Assay results as given in ChEMBL document CHEMBL1961873, “Compounds: GSK PKIS; Assays: Nanosyn kinase panel” (2012).

Tests used:
[1] = molecular target: Leukocyte tyrosine kinase receptor (Homo sapiens) (UniProt P29376); conditions: at 1 µM;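 also: each value is the mean inhibition of LTK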
[2] = molecular target: Tyrosine-protein kinase Lyn (Homo sapiens) (UniProt P07948); conditions: at 0.1 µM
[3] = molecular target: Tyrosine-protein kinase Lyn (Homo sapiens) (UniProt P07948); conditions: at 1 µM
[4] = molecular target: Tyrosine-protein kinase Lyn (Homo sapiens) (UniProt P07948); conditions: at 0.1 µM; remark: listed apart in the source
[5] = molecular target: Tyrosine-protein kinase Lyn (Homo sapiens) (UniProt P07948); conditions: at 1 µM; remark: listed apart in the source
[6] = molecular target: T1, Tyrosine-protein kinase Mer (Homo sapiens) (UniProt Q12866); conditions: at 0.1 µM
T1 sequence (whole entry): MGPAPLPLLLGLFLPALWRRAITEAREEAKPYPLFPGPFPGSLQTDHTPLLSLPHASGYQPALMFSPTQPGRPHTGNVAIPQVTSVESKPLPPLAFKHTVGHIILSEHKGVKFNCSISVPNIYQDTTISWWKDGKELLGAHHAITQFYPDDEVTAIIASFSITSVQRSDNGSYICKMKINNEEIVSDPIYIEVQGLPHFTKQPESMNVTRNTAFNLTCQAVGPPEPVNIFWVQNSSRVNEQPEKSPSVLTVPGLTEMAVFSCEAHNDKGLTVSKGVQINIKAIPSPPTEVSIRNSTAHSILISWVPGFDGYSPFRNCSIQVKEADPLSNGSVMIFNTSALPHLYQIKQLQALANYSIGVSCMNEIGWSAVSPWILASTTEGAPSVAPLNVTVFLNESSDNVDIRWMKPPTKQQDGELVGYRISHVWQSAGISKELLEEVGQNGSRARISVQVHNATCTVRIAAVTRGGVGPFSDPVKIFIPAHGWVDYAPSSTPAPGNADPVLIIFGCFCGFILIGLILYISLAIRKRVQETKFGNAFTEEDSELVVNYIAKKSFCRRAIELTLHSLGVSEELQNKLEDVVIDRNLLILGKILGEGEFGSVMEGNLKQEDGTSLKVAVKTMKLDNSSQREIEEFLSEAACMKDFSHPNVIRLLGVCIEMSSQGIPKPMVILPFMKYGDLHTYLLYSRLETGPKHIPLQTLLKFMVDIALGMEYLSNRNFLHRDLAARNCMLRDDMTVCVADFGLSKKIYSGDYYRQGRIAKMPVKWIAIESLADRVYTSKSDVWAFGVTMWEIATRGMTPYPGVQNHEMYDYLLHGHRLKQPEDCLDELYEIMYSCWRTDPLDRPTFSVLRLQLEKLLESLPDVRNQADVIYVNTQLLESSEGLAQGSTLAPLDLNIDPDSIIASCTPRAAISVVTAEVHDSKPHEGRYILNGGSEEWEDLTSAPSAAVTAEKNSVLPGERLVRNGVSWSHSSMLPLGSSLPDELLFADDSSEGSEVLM

[7] = molecular target: T1, Tyrosine-protein kinase Mer (Homo sapiens); conditions: at 1 µM
[8] = molecular target: Hepatocyte growth factor receptor (Homo sapiens) (UniProt P08581); conditions: at 0.1 µM
[9] = molecular target: Hepatocyte growth factor receptor (Homo sapiens) (UniProt P08581); conditions: at 1 µM
[10] = molecular target: T2, Muscle, skeletal receptor tyrosine-protein kinase (Homo sapiens) (UniProt O15146); conditions: at 0.1 µM
T2 sequence (whole entry): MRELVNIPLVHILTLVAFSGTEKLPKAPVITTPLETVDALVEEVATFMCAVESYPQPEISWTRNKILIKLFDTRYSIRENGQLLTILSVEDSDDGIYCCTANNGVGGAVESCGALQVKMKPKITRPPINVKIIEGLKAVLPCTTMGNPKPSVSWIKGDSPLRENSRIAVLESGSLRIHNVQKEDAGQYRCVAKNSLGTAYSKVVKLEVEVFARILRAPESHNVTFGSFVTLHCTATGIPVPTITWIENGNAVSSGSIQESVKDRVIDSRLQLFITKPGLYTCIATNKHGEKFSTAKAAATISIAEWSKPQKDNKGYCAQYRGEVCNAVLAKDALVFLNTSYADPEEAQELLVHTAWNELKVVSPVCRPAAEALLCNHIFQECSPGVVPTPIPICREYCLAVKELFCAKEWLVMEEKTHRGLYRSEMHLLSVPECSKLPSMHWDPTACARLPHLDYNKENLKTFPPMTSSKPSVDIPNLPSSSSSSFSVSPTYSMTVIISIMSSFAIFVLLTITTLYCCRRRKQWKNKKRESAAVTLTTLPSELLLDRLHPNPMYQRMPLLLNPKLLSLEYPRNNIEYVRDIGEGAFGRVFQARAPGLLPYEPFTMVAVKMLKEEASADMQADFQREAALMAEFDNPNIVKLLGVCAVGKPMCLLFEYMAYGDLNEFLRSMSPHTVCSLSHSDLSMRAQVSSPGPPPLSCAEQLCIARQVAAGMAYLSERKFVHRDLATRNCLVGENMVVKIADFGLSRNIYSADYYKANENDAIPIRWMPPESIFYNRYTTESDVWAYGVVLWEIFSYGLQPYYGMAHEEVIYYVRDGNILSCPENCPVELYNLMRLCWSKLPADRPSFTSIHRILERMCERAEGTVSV

[11] = molecular target: T2, Muscle, skeletal receptor tyrosine-protein kinase (Homo sapiens); conditions: at 1 µM
[12] = molecular target: Platelet-derived growth factor receptor alpha (Homo sapiens) (UniProt P16234); conditions: at 0.1 µM
Platelet-derived growth factor receptor alpha (Homo sapiens), sequence (P16234 whole entry): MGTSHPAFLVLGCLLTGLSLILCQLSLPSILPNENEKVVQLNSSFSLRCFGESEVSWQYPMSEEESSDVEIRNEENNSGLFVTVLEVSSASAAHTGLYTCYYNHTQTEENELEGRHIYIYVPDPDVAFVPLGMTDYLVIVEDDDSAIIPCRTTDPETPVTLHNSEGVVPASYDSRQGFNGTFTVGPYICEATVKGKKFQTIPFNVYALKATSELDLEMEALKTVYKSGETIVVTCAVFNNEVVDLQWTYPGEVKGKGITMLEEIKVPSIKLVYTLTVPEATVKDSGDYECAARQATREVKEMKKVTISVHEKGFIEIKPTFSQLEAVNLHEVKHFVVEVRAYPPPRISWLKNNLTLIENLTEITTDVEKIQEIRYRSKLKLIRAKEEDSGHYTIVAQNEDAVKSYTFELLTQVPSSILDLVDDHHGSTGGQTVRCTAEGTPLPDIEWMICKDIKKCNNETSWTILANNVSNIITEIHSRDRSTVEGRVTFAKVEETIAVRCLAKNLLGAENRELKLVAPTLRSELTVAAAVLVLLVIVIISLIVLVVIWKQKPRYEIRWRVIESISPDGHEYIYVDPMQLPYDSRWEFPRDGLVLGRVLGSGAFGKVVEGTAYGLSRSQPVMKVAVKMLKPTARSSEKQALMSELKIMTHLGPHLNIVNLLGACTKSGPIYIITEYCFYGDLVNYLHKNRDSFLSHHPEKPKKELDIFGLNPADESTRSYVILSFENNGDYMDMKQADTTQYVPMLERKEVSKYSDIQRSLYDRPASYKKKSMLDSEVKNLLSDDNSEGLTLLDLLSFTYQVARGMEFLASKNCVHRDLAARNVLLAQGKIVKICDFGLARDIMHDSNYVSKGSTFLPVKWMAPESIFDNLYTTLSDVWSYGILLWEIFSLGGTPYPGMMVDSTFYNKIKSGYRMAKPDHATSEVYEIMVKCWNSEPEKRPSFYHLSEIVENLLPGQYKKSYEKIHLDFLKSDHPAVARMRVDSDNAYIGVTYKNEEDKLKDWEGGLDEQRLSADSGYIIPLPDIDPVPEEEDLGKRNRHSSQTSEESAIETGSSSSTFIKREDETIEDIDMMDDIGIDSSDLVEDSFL

[13] = molecular target: Platelet-derived growth factor receptor alpha (Homo sapiens) (UniProt P16234); conditions: at 1 µM
[14] = test system: Platelet-derived growth factor receptor alpha (Homo sapiens), P16234 [D842V]; conditions: at 0.1 µM
Platelet-derived growth factor receptor alpha (Homo sapiens), P16234 [D842V], sequence (P16234 whole entry D842V): as the sequence (P16234 whole entry) above, with D842V counted along it

[15] = test system: Platelet-derived growth factor receptor alpha (Homo sapiens), P16234 [D842V]; conditions: at 1 µM
[16] = test system: Platelet-derived growth factor receptor alpha (Homo sapiens), P16234 [T674I]; conditions: at 0.1 µM
[17] = test system: Platelet-derived growth factor receptor alpha (Homo sapiens), P16234 [T674I]; conditions: at 1 µM
[18] = test system: Platelet-derived growth factor receptor alpha (Homo sapiens), P16234 [V561D]; conditions: at 0.1 µM
Platelet-derived growth factor receptor alpha (Homo sapiens), P16234 [V561D], sequence (P16234 whole entry V561D): as the sequence (P16234 whole entry) above, with V561D counted along it

[19] = test system: Platelet-derived growth factor receptor alpha (Homo sapiens), P16234 [V561D]; conditions: at 1 µM
[20] = molecular target: Platelet-derived growth factor receptor beta (Homo sapiens) (UniProt P09619); conditions: at 0.1 µM;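 also: reported value is the mean percent inhibition of the kinase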

Leukocyte tyrosine kinase receptor (Homo sapiens), sequence (P29376 whole entry): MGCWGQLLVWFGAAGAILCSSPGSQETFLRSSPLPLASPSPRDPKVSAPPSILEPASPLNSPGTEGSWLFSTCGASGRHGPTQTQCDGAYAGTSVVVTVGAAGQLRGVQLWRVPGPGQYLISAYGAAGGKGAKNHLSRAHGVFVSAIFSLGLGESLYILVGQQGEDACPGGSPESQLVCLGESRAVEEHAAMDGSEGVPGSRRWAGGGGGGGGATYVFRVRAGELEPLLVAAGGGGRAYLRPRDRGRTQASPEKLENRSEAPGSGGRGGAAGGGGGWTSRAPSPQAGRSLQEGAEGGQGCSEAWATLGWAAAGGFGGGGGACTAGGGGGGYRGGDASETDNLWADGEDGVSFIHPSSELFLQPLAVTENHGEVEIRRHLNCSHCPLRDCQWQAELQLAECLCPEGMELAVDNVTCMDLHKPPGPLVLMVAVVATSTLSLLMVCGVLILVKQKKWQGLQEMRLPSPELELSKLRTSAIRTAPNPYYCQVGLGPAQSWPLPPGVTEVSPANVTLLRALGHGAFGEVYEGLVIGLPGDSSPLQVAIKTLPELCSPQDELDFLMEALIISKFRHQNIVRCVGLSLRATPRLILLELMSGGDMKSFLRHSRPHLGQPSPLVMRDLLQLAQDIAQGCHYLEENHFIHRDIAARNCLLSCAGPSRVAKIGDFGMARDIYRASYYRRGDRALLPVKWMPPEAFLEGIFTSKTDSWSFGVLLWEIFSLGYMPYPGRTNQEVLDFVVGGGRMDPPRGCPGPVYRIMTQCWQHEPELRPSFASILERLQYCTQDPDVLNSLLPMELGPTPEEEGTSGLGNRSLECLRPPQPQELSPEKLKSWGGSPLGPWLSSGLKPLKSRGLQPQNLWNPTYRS
Tyrosine-protein kinase Lyn (Homo sapiens), sequence (P07948 2-512 limits assumed): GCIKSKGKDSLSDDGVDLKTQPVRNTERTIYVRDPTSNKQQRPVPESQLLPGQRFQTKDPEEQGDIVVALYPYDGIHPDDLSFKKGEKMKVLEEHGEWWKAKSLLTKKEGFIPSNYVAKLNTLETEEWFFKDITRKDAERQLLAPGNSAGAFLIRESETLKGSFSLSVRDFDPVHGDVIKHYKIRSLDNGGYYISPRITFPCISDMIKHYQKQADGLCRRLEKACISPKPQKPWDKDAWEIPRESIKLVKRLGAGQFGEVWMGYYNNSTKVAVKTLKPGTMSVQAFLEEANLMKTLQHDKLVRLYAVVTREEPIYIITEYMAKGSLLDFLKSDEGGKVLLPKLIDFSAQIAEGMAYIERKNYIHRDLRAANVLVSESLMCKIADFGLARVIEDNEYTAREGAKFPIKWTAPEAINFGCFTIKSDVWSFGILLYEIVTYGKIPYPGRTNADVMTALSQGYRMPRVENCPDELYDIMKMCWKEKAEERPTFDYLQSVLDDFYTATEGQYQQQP

SMILES	inhibition [1] [%]	inhibition [2] [%]	inhibition [3] [%]	inhibition [4] [%]	inhibition [5] [%]	inhibition [6] [%]	inhibition [7] [%]	inhibition [8] [%]	inhibition [9] [%]	inhibition [10] [%]	inhibition [11] [%]	inhibition [12] [%]	inhibition [13] [%]	inhibition [14] [%]	inhibition [15] [%]	inhibition [16] [%]	inhibition [17] [%]	inhibition [18] [%]	inhibition [19] [%]	inhibition [20] [%]
COc1cc2ncnc(Nc3ccc4c(cnn4Cc4ccccc4)c3)c2cc1OC	2.45	10.4	46.1	7.01	40.7	7	45.5	2.31	4.07	3.2	2.89	9.97	36.9	4	7.42	4.73	17	6.36	23.3	3.39
COc1cc2ncnc(Nc3ccc(C)c(O)c3)c2cc1OC	24.8	39.7	83.9	32.6	80.8	2.64	4.97	1.61	9.16	0.51	7.42	85.7	93.9	94.2	98	6.7	16.9	89.4	97.8	33.2
Nc1nccc(-c2c(-c3ccc(F)cc3)ncn2CCCN2CCOCC2)n1	2.3	5.23	9.61	2.71	5.84	0.72	2.2	3.68	5.4	0.89	3.99	4.62	14.7	1.96	6.03	6.08	7.81	3.07	8.56	3.65
Oc1cccc(-c2nc(-c3ccccc3)[nH]c2-c2ccncc2)c1	7.05	9.9	31.3	6.99	25.4	1.35	6.42	6.73	11.1	4.05	8.69	8.99	18.5	4	13.2	5.63	5.18	2.42	9.69	5.66
C[C@@H](Oc1cc(-n2cnc3ccc(OCC4CCN(C)CC4)cc32)sc1C(N)=O)c1ccccc1C(F)(F)F	3.18	1.14	18.9	1.52	16.5	-0.95	6.99	2.85	9.84	41.3	76	25.1	69.4	18.1	65.6	4.88	46	17.7	66.2	56.3
Cc1cc(Cl)cc2c1NC(=O)C2=NNc1ccc(S(N)(=O)=O)cc1	2.25	3.74	4.11	2.32	4.84	0.38	0.48	-0.26	5.08	2.21	0.5	5.26	20.5	4.17	9.86	6.4	9.82	9.46	25.8	2.83
c1ccc(Cc2nc3ccc(Nc4ncnc5ccccc45)cc3[nH]2)cc1	2.52	5.18	10.3	2.45	8.65	0.72	1.74	4.71	7.9	3.14	3.78	8.25	17	-0.75	1	3.02	5.74	3.34	12.9	4.81
NS(=O)(=O)c1ccc(-c2cc3ccncc3cc2OCc2ccccc2)cc1	14.8	5.43	8.06	4.33	5.23	0.4	1.77	9.74	5.85	1.45	0.07	8.15	13.2	0.32	4.83	3.46	9.33	3.67	6.32	3.66
Cc1ccc(O)cc1Nc1ccnc2ccc(S(C)(=O)=O)cc12	10.2	93.2	96.7	91.9	96.2	3.15	4.83	5.51	-0.38	2.4	5.56	72.2	85	88.8	97.1	7.4	14.8	84.7	95	63.8
Cc1ccc(Nc2ccnc(Nc3cccc(C(N)=O)c3)n2)cc1O	15.9	61.2	90.5	56.5	88.8	1.3	11.7	5.11	6.87	5.89	26.7	48.1	82.3	48.4	88.5	6.94	26.3	46.3	87.2	54.7
CN(C)C(=O)O[C@H]1CN[C@H](C#Cc2cc3ncnc(Nc4ccc(OCc5cccc(F)c5)c(Cl)c4)c3s2)C1	3.95	3.87	4.57	1.48	3.94	0.43	3.05	1.84	6.26	2.98	3.36	6.77	11.1	3.09	1.15	5.6	4.48	4.17	7.24	2.18
Cc1ccc(NC(=O)CC2CC2)cc1-c1ccc(C(=O)NCC2CC2)cc1	4.25	6.32	7.19	4.03	6.24	0.96	1.85	7.51	9	2.1	5.33	8.04	13.8	2.79	4.37	3.52	9.3	4.68	5.09	4.05
Cc1ccc(C(=O)NC2CC2)cc1-c1ccc2[nH]ncc2c1	-2.27	-2.45	-0.16	-2.22	-0.48	-1.71	1.57	-0.6	-1.74	0.78	2.51	2.1	13.4	1.95	4.58	1.44	2.76	3.49	13.8	1.82
